Several values for one entry are separate records, joined by “and”; a condition that tells them apart may be missing. Identical values can stand only once. Inconclusive results are not listed. A structure can be active in one record and inactive in another. Activity calls are given as the source filed them. Rule for the calls, unless noted: active = hit-call score of the fitted dose curve at least 0.9, where 1 is the maximum; inconclusive = response in the unintended direction; inactive = score below 0.9.
What was measured:
[1] = biological target: Peroxisome proliferator-activated receptor gamma (Homo sapiens) (UniProt P37231); test: NVS_NR_hPPARg: NovaScreen (NVS) Nuclear Receptor Binding Assay for human Peroxisome Proliferator-activated Receptor gamma (PPARg) (AID 2283370)
Procedure, shortened: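 Cell-free fluorescence polarization binding to human PPARg protein, read 2 h after dosing. Primary screen in duplicate at 25 uM, actives followed in concentration series; loss of signal relative to DMSO scored.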

[2] = biological target: Estrogen receptor beta (Homo sapiens) (UniProt Q92731); test: OT_ER_ERbERb_1440: Odyssey Thera (OT) 24-hour HEK293T Protein-Complementation Assay for Estrogen Receptor-beta/-beta Homodimer (AID 2283380);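 note: fluorescence gain from ER beta LBD homodimer complementation read by laser scanning cytometry; scored as signal increase over DMSO baseline for both agonists and antagonists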
Procedure, shortened: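 Fluorescence increase, nuclear for agonists or whole-cell for antagonists, relative to DMSO vehicle, quantified by laser scanning cytometer after fixation and Draq5 staining. Readout from 24 h treatment of HEK293T cells carrying complementation-paired ER beta LBD (aa 310-547).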

[3] = biological target: Estrogen receptor (Homo sapiens) (UniProt P03372); test: OT_ERa_GFPERaERE_0480: Odyssey Thera (OT) 8-hour HeLa Transcription Induction Assay for Estrogen Receptor (AID 2283381; active = hit-call score of the fitted dose curve at least 0.9, where 1 is the maximum; inactive = score below 0.9)
Procedure, shortened: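 HeLa cells dosed with compound and imaged by fluorescence microscopy at 8 h; GFP induction from an ERE reporter quantified by high-content image analysis and fitted as gain of signal against DMSO baseline.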

[4] = biological target: Estrogen receptor (Homo sapiens) (UniProt P03372); test: OT_ERa_GFPERaERE_0120: Odyssey Thera (OT) 2-hour HeLa Transcription Induction Assay for Estrogen Receptor (AID 2283382)
Procedure, shortened: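 HeLa cells were dosed with test chemical and read 2 hours later for GFP-ERα/ERE-linked fluorescent protein induction by fluorescence microscopy. Gain-of-signal was fitted relative to DMSO baseline, quantified by high content image analysis.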

[5] = biological target: Bile acid receptor (Homo sapiens) (UniProt Q96RI1); test: OT_FXR_FXRSRC1_0480: Odyssey Thera (OT) 8-hour HEK293T Protein-Complementation Assay for Farnesoid X receptor/SRC-1 Co-activator (AID 2283383)
Procedure, shortened: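 HEK293T cells expressing FXR and SRC-1 fused to reporter fragments were dosed with compound for 8 h; fluorescence from the reconstituted reporter marked co-activator recruitment. Gain of signal was fitted against the DMSO baseline.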

[6] = biological target: Retinoic acid receptor RXR-alpha (Homo sapiens) (UniProt P19793); test: OT_NURR1_NURR1RXRa_0480: Odyssey Thera (OT) 8-hour HEK293T Protein Complementation Assay for Nurr1/retinoid X receptor (RXR) (AID 2283385)
Procedure, shortened: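 HEK293T cells expressing Nurr1 and RXRα fused to reporter fragments were dosed with compound for 8 hours. Complex formation was read as fluorescence intensity and analysed as gain of signal against DMSO as baseline.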

[7] = biological target: Retinoic acid receptor RXR-alpha (Homo sapiens) (UniProt P19793); test: OT_NURR1_NURR1RXRa_1440: Odyssey Thera (OT) 24-hour HEK293T Protein Complementation Assay for Nurr1/retinoid X receptor (RXR) (AID 2283386)
Procedure, shortened: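 HEK293T cells were dosed with compound and read 24 h later by fluorescence intensity in a protein-fragment complementation format, where Nurr1–RXRα interaction reconstitutes a split reporter. Activity was fitted as gain of signal relative to DMSO baseline.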

[8] = biological target: Peroxisome proliferator-activated receptor gamma (Homo sapiens) (UniProt P37231); test: OT_PPARg_PPARgSRC1_0480: Odyssey Thera (OT) 8-hour Protein-Complementation Assay for Peroxisome Proliferator-activated Receptor Gamma / SRC-1 Co-activator (AID 2283387)
Procedure, shortened: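 HEK293T transiently transfected with PPARg and SRC-1 fused to Venus YFP fragments, compounds 8 h at 37C. Fixed, Draq5-stained cells imaged; nuclear/cytoplasmic 488 nm fluorescence ratio over at least 350 cells per image; gain fitted versus DMSO.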

[9] = biological target: Peroxisome proliferator-activated receptor gamma (Homo sapiens) (UniProt P37231); test: OT_PPARg_PPARgSRC1_1440: Odyssey Thera (OT) 24-hour Protein-Complementation Assay for Peroxisome Proliferator-activated Receptor Gamma/ SRC-1 Co-activator (AID 2283388)
Procedure, shortened: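 HEK293T transiently transfected with PPARg/SRC-1 split-Venus YFP fusions 48 h before dosing, then treated 24 h at 37C. Fixed cells imaged; nuclear/cytoplasmic 488 nm fluorescence ratio, gain of signal versus DMSO.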

[10] = biological target: guinea pig Sigma Receptor, Non-selective Binding, SIGMAR1 (gene 100135589) (UniProt Q60492); test: NVS_OR_gSIGMA_NonSelective: NovaScreen (NVS) Nuclear Receptor Binding Assay for guinea pig Sigma Receptor, Non-selective Binding (AID 2283367)
Procedure, shortened: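 gp brain membr., radioligand displacement, 1 h, filtration + scint. counting; DMSO = baseline; 25 uM x2 primary, conc.-response confirm.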

[11] = biological target: human Adenosine Transporter (Adot), SLC29A1 (gene 2030) (UniProt Q99808); test: NVS_TR_hAdoT: NovaScreen (NVS) Transporter Assay for human Adenosine Transporter (Adot) (AID 2283368)
Procedure, shortened: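 U937-derived membranes, cell-free radioligand binding, filter scintillation 1 h after dosing. 25 uM duplicate screen; hits (e.g. 30% inhibition) run in concentration-response up to 50 uM; loss of signal versus DMSO.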

[12] = system: guinea pig Dopamine Transporter (DAT), gene 100714898; test: NVS_TR_gDAT: NovaScreen (NVS) Transporter Assay for guinea pig Dopamine Transporter (DAT) (AID 2283369);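 note: active compounds lower bound radioligand signal relative to DMSO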
Procedure, shortened: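 Guinea pig striatal membranes, cell-free radioligand binding with filter-based scintillation counting, read 2 h after dosing. Loss of signal versus DMSO baseline; single-concentration primary (25 uM) then concentration-response up to 50 uM.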

[13] = biological target: human Dopamine Transporter (DAT), SLC6A3 (gene 6531) (UniProt Q01959); test: NVS_TR_hDAT: NovaScreen (NVS) Transporter Assay for human Dopamine Transporter (DAT) (AID 2283374);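 note: activity means loss of bound radioligand signal relative to DMSO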
Procedure, shortened: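 Test chemicals were first screened in duplicate at 25 uM, with actives retested as concentration series. Displacement of a specific radioligand from cell-free human dopamine transporter was measured after 1 h by filtration and scintillation counting.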

[14] = biological target: rat Serotonin Transporter (SERT), Slc6a4 (gene 25553) (UniProt P31652); test: NVS_TR_rSERT: NovaScreen (NVS) Transporter Assay for rat Serotonin Transporter (SERT) (AID 2283375)
Procedure, shortened: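 Rat forebrain membranes; radioligand displacement at SERT read by filter-based scintillation counting, 1 h after dosing. Screened in duplicate at 25 uM, actives then run in concentration series; loss of signal versus DMSO baseline.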

[15] = biological target: human Norepinephrine Transporter (NET), SLC6A2 (gene 6530) (UniProt P23975); test: NVS_TR_hNET: NovaScreen (NVS) Transporter Assay for human Norepinephrine Transporter (NET) (AID 2283377);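 note: cell-free membrane protein extracted from CHO cells expressing human NET; displacement of radioligand from human NET seen as loss of scintillation signal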
Procedure, shortened: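 Scintillation counts of filter-retained radioligand served as the readout, taken 1 h post-dosing in a cell-free CHO-derived system. Test chemicals ran first at 25 uM in duplicate; confirmed hits were retested across concentrations.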

[16] = biological target: mouse Estrogen Receptor alpha (Era), Esr1 (gene 13982) (UniProt P19785); test: NVS_NR_mERa: NovaScreen (NVS) Nuclear Receptor Binding Assay for mouse Estrogen Receptor alpha (Era) (AID 2283378);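 note: hit means loss of bound radioligand signal relative to DMSO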
Procedure, shortened: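 Cell-free radioligand competitive displacement binding, read by filter-based scintillation counting 18 h after dosing. Primary screen run in duplicate at 25 uM, actives retested in concentration series; loss of signal versus DMSO.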

[17] = biological target: human Serotonin Transporter (SERT), SLC6A4 (gene 6532) (UniProt P31645); test: NVS_TR_hSERT: NovaScreen (NVS) Transporter Assay for human Serotonin Transporter (SERT) (AID 2283372)
Procedure, shortened: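 Radioligand binding to native SERT in human platelet membranes, read by filter-based scintillation counting 1 h after dosing. Primary screen in duplicate at 25 uM; actives followed up in concentration series; loss of signal versus DMSO baseline.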

[18] = biological target: Agonist Androgen Response Element (ARE), AR (gene 367) (UniProt P10275); test: OT_AR_ARELUC_AG_1440: Odyssey Thera (OT) 24-hour CHO-K1 Luciferase Assay for Agonist Androgen Response Element (ARE) (AID 2283379)
Procedure, shortened: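 Agonist mode, 24 h exposure in CHO-K1 ARE-luciferase cells; values reflect luminescence induction over vehicle.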

[19] = biological target: Bile acid receptor (Homo sapiens) (UniProt Q96RI1); test: OT_FXR_FXRSRC1_1440: Odyssey Thera (OT) 24-hour HEK293T Protein-Complementation Assay for Farnesoid X receptor/SRC-1 Co-activator (AID 2283384)
Procedure, shortened: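 HEK293T cells were dosed with compound and read 24 h later by fluorescence intensity from protein-fragment complementation reporting FXR/SRC-1 co-activator interaction. Gain of signal was fitted relative to DMSO negative control as baseline.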

[20] = system: rat Norepinephrine Transporter (NET), gene 83511; test: NVS_TR_rNET: NovaScreen (NVS) Transporter Assay for rat Norepinephrine Transporter (NET) (AID 2283373)
Procedure, shortened: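 Rat forebrain membranes; radioligand binding measured by filter-based scintillation counting 1 hour after dosing. Loss of specific binding versus DMSO baseline scored; primary screen in duplicate at 25 uM, actives followed up in concentration series.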

Measured: AC50

Chain of Estrogen receptor beta (Homo sapiens) (Q92731 whole entry, looked up, the tested form may be a part): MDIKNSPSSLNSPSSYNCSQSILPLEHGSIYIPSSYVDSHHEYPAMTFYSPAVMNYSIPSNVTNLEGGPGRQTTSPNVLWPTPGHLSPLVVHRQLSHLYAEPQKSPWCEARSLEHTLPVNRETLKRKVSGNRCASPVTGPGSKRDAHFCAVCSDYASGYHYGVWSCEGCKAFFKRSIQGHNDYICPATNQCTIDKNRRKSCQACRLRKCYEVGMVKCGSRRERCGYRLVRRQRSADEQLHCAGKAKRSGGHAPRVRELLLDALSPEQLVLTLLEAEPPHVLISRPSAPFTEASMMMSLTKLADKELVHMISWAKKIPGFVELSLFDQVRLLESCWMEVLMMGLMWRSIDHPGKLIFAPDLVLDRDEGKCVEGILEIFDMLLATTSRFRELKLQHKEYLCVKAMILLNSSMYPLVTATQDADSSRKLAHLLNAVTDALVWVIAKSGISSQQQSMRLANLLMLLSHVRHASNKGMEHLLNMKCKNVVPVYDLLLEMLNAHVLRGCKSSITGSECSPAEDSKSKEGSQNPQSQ
Chain of Bile acid receptor (Homo sapiens) (Q96RI1 whole entry, looked up, the tested form may be a part): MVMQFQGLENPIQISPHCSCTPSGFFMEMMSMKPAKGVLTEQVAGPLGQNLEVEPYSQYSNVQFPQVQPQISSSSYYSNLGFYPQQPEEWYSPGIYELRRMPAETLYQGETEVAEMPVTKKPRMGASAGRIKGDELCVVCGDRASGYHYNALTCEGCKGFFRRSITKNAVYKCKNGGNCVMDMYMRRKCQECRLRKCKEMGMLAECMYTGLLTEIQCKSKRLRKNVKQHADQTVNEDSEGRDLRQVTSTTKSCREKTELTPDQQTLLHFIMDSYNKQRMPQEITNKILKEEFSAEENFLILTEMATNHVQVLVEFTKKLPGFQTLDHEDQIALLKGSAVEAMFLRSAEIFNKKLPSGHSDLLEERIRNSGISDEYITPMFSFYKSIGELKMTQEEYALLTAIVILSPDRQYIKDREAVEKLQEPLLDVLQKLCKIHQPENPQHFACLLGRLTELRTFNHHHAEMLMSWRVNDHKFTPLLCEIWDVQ
Chain of mouse Estrogen Receptor alpha (Era), Esr1 (gene 13982) (P19785 whole entry, looked up): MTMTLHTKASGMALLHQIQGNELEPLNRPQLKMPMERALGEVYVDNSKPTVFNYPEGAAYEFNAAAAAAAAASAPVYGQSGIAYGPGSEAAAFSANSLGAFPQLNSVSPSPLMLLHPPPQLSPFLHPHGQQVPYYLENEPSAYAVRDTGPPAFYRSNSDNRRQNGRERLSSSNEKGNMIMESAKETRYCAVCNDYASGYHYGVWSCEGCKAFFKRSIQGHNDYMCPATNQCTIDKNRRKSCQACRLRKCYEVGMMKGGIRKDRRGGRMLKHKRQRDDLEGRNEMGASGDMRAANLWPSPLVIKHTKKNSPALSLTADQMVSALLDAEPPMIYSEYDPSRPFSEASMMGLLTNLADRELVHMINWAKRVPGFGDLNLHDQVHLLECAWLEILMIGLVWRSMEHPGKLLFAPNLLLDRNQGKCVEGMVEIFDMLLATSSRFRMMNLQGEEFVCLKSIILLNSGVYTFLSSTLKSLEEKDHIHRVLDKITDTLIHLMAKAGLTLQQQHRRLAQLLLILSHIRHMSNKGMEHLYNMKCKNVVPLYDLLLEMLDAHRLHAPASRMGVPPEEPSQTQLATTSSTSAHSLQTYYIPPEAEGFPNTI
Chain of Agonist Androgen Response Element (ARE), AR (gene 367) (P10275 whole entry, looked up): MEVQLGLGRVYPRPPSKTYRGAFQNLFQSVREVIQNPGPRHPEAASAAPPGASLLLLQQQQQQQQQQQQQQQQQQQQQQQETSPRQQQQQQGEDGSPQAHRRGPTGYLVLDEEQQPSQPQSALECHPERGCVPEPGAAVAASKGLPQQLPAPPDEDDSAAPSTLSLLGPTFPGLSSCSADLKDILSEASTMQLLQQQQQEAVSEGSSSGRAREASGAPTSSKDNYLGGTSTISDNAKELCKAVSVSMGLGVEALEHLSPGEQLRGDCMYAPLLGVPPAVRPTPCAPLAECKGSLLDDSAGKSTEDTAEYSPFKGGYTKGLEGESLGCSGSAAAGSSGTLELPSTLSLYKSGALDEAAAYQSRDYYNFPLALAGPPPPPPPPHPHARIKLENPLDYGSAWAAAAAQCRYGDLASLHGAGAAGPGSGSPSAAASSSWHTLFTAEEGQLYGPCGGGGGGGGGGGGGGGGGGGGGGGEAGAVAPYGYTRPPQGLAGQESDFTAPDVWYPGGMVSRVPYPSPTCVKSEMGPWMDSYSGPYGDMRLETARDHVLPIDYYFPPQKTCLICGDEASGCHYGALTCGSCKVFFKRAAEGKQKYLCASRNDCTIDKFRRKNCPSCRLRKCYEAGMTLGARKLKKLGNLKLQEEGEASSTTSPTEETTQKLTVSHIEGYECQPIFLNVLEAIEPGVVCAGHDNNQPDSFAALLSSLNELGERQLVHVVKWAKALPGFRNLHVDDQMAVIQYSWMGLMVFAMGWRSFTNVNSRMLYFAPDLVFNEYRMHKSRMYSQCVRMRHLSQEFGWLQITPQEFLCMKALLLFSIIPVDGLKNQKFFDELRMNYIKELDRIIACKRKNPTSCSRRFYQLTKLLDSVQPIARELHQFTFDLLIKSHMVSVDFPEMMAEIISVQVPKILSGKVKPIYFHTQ
Chain of Estrogen receptor (Homo sapiens) (P03372 whole entry, looked up): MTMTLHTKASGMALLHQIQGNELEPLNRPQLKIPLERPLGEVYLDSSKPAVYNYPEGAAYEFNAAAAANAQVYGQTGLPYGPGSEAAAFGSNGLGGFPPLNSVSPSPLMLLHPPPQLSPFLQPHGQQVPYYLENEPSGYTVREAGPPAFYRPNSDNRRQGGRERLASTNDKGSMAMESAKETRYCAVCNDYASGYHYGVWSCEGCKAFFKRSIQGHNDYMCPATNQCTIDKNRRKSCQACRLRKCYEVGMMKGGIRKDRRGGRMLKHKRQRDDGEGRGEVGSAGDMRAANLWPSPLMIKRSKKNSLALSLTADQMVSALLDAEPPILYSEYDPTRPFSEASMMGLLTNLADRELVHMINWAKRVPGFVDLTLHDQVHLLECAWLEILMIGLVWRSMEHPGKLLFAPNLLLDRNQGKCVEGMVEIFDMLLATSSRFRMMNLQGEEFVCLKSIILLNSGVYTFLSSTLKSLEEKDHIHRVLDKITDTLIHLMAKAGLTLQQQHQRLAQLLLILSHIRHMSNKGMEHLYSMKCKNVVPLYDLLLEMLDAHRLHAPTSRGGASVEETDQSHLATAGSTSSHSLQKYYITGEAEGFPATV
Chain of Retinoic acid receptor RXR-alpha (Homo sapiens) (P19793 whole entry, looked up, the tested form may be a part): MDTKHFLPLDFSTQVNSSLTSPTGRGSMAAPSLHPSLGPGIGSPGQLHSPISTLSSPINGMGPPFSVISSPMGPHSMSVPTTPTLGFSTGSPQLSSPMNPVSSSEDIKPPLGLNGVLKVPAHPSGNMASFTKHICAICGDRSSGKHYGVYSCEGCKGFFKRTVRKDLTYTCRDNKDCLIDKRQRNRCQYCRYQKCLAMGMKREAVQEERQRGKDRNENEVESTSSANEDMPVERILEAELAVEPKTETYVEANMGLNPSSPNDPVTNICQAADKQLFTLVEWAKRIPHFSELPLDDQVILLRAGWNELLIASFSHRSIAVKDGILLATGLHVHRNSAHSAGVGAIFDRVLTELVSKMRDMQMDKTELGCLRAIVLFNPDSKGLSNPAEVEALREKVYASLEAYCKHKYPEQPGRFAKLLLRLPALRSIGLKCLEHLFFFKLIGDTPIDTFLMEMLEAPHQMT
Chain of Peroxisome proliferator-activated receptor gamma (Homo sapiens) (P37231 whole entry, looked up, the tested form may be a part): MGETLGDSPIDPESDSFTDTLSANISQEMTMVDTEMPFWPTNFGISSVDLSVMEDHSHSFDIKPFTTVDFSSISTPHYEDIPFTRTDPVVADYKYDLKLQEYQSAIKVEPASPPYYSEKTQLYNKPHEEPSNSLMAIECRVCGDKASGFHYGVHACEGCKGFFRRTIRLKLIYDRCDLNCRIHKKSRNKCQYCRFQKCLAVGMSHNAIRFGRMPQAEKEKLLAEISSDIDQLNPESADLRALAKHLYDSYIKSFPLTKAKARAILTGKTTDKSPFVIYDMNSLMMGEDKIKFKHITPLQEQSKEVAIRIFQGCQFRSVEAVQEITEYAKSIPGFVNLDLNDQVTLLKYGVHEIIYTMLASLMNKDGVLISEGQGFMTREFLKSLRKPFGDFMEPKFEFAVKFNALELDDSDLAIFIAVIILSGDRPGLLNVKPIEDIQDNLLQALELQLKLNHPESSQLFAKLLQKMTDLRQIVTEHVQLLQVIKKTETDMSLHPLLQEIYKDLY
Chain of guinea pig Sigma Receptor, Non-selective Binding, SIGMAR1 (gene 100135589) (Q60492 whole entry, looked up): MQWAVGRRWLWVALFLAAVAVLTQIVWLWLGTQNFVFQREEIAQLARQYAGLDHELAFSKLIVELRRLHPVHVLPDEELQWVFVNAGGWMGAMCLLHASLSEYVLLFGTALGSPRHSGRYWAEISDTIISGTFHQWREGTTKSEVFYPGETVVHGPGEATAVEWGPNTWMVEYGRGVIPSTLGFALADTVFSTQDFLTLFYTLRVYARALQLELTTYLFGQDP
Chain of human Norepinephrine Transporter (NET), SLC6A2 (gene 6530) (P23975 whole entry, looked up): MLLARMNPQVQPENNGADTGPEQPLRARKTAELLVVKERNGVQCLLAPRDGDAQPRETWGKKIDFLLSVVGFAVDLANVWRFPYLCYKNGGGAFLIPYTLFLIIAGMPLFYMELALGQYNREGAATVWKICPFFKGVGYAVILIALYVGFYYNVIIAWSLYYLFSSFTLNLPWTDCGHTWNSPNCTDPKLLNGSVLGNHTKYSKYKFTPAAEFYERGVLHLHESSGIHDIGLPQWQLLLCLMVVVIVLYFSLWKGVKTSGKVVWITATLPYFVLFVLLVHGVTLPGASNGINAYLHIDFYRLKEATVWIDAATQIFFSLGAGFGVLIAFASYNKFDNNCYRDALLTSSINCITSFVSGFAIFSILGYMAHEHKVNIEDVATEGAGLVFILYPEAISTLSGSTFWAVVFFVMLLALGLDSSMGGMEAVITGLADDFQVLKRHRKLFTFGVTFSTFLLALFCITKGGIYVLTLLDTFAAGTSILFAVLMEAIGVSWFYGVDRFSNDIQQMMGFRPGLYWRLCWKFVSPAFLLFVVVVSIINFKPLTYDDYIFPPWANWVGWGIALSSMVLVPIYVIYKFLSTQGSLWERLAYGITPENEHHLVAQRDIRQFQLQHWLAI

CC[C@H](C)[C@@H](C(=O)O)n1sc2ccccc2c1=O
inactive: [1] | [2] | [3] | [4] | [5] | [6] | [7] | [8] | [9]

C#C[C@]1(O)CC[C@H]2[C@@H]3CCC4=CC(=O)CC[C@@H]4[C@H]3CC[C@@]21C
inactive: [1] | [2] | [6] | [8] | [9]
active: [2] 29.3 µM and 30.3 µM and 22.2 µM

CCc1ccc(CCOc2ccc(CC3SC(=O)NC3=O)cc2)nc1 (stereo not drawn)
inactive: [10] | [2] | [3] | [4]
active: [6] 53.6 µM and 57.4 µM | [7] 36.2 µM and 41.7 µM

CCCOc1sc(C(=O)N2CCC(c3cc(CN)ccc3F)CC2)c(C)c1Br
inactive: [1] | [8] | [9]
active: [10] 1.27 µM | [11] 18.8 µM | [12] 14.4 µM | [13] 1.19 µM | [14] 23.2 µM | [15] 4.18 µM | [16] 5.52 µM

COCC(C)OCC(C)O (stereo not drawn)
inactive: [1] | [17] | [18] | [2] | [3] | [4] | [19] | [6] | [8] | [9]

O=C(O)c1ccccc1C(c1ccc(O)cc1)c1ccc(O)cc1
inactive: [1] | [16] | [18] | [2] | [3] | [4] | [6] | [7] | [8] | [9]
active: [16] 7.92 µM and 7.1 µM | [18] 1.95 µM

NC(=O)N(O)[C@@H]1C=C[C@H](Oc2cccc(Oc3ccc(F)cc3)c2)C1
active: [10] 7.64 µM | [12] 7.24 µM | [13] 0.489 µM | [15] 15 µM | [2] 66.9 µM | [19] 12.8 µM | [6] 92.2 µM
inactive: [17] | [20] | [3] | [4] | [5] | [6] | [8] | [9]

Source: PubChem BioAssay (EPA / NIEHS)
